Test results taken from PubChem BioAssay (NCATS).
Records with an inconclusive call do not appear. Values without a mark were called inactive. Calls of active or inactive are those of the source. Calls come from the whole dose curve; as a rule, active = well fitted cell-killing curve with a large enough effect; inconclusive = small, poorly fitted or top-dose-only effect; inactive = flat fitted curve, though single readings scatter.

Assay: Cell Viability - LYMP2-010 (AID 981); note: nearly all actives have a fitted effect of over 55% in size
Details: LYMP2-010 lymphoblastoid cell viability, qHTS; series mostly up to 92.2 µM; activity, negative = cytotoxicity: at the top concentration
Description: NIH Chemical Genomics Center [NCGC]
NIH Molecular Libraries Screening Centers Network [MLSCN]
National Institutes of Environmental Health Sciences [NIEHS]
National Toxicology Program [NTP]
We have developed a 1536-well cell-based assay for quantitative high throughput screening (qHTS) against a number of cell lines to determine in vitro cytotoxicity of small molecules. This particular assay uses a human lymphoblastoid cell line (LYMP2-010) purchased from Coriell Institute for Medical Research.
NCGC Assay Protocol Summary:
The CellTiter-Glo luminescent cell viability assay (Promega) is a homogeneous method to measure the number of viable cells in culture. The end point readout of this assay is based on quantitation of intracellular ATP, an indicator of metabolic activity, using the luciferase reaction. Luciferase catalyzes the oxidation of beetle Luciferin to oxyluciferin and light in the presence of ATP. The luminescent signal is proportional to amount of ATP present.
Using the CellTiter-Glo luminescent cell viability assay, the amount of cellular ATP was measured in the lymphoblastoid cell line with complete culture medium following compound treatment for 24 hours. The assay was performed in opaque white Kalypsys 1536-well plates. In the screen, tetraoctylammonium bromide was used as positive control. Library compounds were measured for their ability to cause acute toxicity in the cell line, as reflected by a decrease in intracellular ATP levels, in a concentration-dependent manner. […] AC50 values were determined from concentration-response data modeled with the standard Hill equation.
qHTS protocol for CellTiter Glo lymphoblastoid cellular assay
[Step] [Parameter] [Value] [Description]
1. Reagent; 5 uL; 2500 lymphoblastoid cells/well
2. Time; 5 hr; 37 C incubation
4. Controls; 23 nL; Tetraoctylammonium bromide 6.4pM to 92 uM
5. Time; 24 hr; 37 C incubation
6. Reagent; 5 uL; CellTiter Glo reagent
7. Time; 30 min; Room Temperature
8. Detection; Luminescence; Viewlux plate reader
Keywords: cell viability, cytotoxicity, lymphoblastoid cell line, luminescence, NTPHTS, NTPHTS_NCGC, NIEHS, DSSTox, MLSMR, MLSCN, NIH Roadmap, qHTS, NCGC
% is set by controls: 0 for no effect and ±100 for the full control effect; potency is the fitted concentration of half-maximal effect.

Row | SMILES | activity, negative = cytotoxicity [%] | Potency
1 | COc1cc(C=O)ccc1O | -13.6 | 
2 | CC(C)(C)c1ccc(O)c(O)c1 |  | 31.6 µM (active)
3 | Nc1cccc2c(N)cccc12 | -23.3 | 
4 | CCCCC(CC)COC(=O)c1ccccc1C(=O)O (stereo not given) | -19.8 | 
5 | CCCCCCCCCCCCCCCC[n+]1ccccc1 |  | 15.8 µM (active)
6 | OCc1c[nH]c2ccccc12 | -12.3 | 
7 | O=C(NO)c1ccccc1 | -12.8 | 
8 | Nc1c2ccccc2nc2ccccc12 |  | 12.6 µM (active)
9 | O=C(c1ccccc1)c1ccccc1 | -4.24 | 
10 | CC(=O)OC/C=C(C)/C=C/C=C(C)/C=C/C1=C(C)CCCC1(C)C |  | 50.1 µM (active)
11 | c1ccc2occc2c1 | -12.3 | 
12 | CC(C)(c1ccc(O)cc1)c1ccc(O)cc1 |  | inactive
13 | Nc1ccc(O)cc1 |  | 25.1 µM (active)
14 | Cc1ccc(O)cc1 | -7.98 | 
15 | O=C(Oc1ccccc1)c1ccccc1O | -8.39 | 
16 | CC(C)C(C)(C)C(C)(C)C(C)(C)S | -11.3 | 
17 | Oc1ccccc1 | 9.68 | 
18 | Brc1ccccc1-c1ccccc1 | -17 | 
19 | C1=CC2C3C=CC(C3)C2C1 (stereo not given) | -15.8 | 
20 | Cc1cc(C(C)(C)C)c(O)c(C(C)(C)C)c1 | -8.65 | 
